In PubChem BioAssay (NCATS):
Inconclusive results are not listed. Active and inactive are the calls of the source. Unless noted, the call rests on the fitted dose curve; in most records, active means well fitted curve in the direction sought with a large enough effect; inconclusive means small, poorly fitted or top-dose-only effect, or another doubt; inactive means no such curve, though single readings can be large; an effect the other way counts as inactive or inconclusive.

Columns and labels:
[1] = Quantitative High-Throughput drug screen in 47 multiple myeloma cell lines against the NCATS MIPE library collection: L363_DSMZ cell viability assay (AID 1918984); further: nearly all actives have a fitted effect of over 40% in size
How it was run: (§1)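 500 cells/well per myeloma line exposed to pinned MIPE 4.0 compounds for 48 h at 37 °C, 5% CO2. Viability read as ATP by CellTiter-Glo luminescence, normalised to DMSO-only (100%) and media-only (0%) wells.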

[2] = Quantitative High-Throughput drug screen in 47 multiple myeloma cell lines against the NCATS MIPE library collection: KMS34_JCRB cell viability assay (AID 1918985); further: nearly all actives have a fitted effect of over 40% in size
How it was run: as §1

[3] = Quantitative High-Throughput drug screen in 47 multiple myeloma cell lines against the NCATS MIPE library collection: OCIMY7_PLB cell viability assay (AID 1918987); further: nearly all actives have a fitted effect of over 65% in size
How it was run: as §1

[4] = Quantitative High-Throughput drug screen in 47 multiple myeloma cell lines against the NCATS MIPE library collection: OCIMY5_PLB cell viability assay (AID 1918988); further: nearly all actives have a fitted effect of over 65% in size
How it was run: as §1

[5] = Quantitative High-Throughput drug screen in 47 multiple myeloma cell lines against the NCATS MIPE library collection: SKMM1_PLB cell viability assay (AID 1919863); conditions: SKMM1 myeloma viability, CellTiter-Glo ATP, 48 h; viability: stronger effect = lower value; further: nearly all actives have a fitted effect of over 35% in size
How it was run: as §1

[6] = Quantitative High-Throughput drug screen in 47 multiple myeloma cell lines against the NCATS MIPE library collection: XG6_PLB cell viability assay (AID 1919865); further: nearly all actives have a fitted effect of over 40% in size
How it was run: as §1

[7] = Quantitative High-Throughput drug screen in 47 multiple myeloma cell lines against the NCATS MIPE library collection: XG1_PLB cell viability assay (AID 1919866); further: nearly all actives have a fitted effect of over 35% in size
How it was run: as §1

[8] = Quantitative High-Throughput drug screen in 47 multiple myeloma cell lines against the NCATS MIPE library collection: VP6_DJ cell viability assay (AID 1919867); further: nearly all actives have a fitted effect of over 40% in size
How it was run: as §1

[9] = Quantitative High-Throughput drug screen in 47 multiple myeloma cell lines against the NCATS MIPE library collection: UTMC2_PLB cell viability assay (AID 1919868); conditions: CellTiter-Glo ATP luminescence, 48 h; viability (% of DMSO control): at 45.8 µM (top of the series) unless noted; further: nearly all actives have a fitted effect of over 55% in size
How it was run: as §1

[10] = Quantitative High-Throughput drug screen in 47 multiple myeloma cell lines against the NCATS MIPE library collection: PE2_PLB cell viability assay (AID 1919869); further: nearly all actives have a fitted effect of over 35% in size
How it was run: as §1

[11] = Quantitative High-Throughput drug screen in 47 multiple myeloma cell lines against the NCATS MIPE library collection: PCM6_Riken cell viability assay (AID 1919870); further: nearly all actives have a fitted effect of over 30% in size
How it was run: as §1

[12] = Quantitative High-Throughput drug screen in 47 multiple myeloma cell lines against the NCATS MIPE library collection: RPMI8226_ATCC cell viability assay (AID 1919871); further: nearly all actives have a fitted effect of over 30% in size
How it was run: as §1

[13] = Quantitative High-Throughput drug screen in 47 multiple myeloma cell lines against the NCATS MIPE library collection: OPM2_DSMZ cell viability assay (AID 1919872); further: nearly all actives have a fitted effect of over 30% in size
How it was run: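 Myeloma cell lines, 500 cells per well, exposed to MIPE 4.0 library compounds for 48 h at 37C, 5% CO2. Viability from ATP by CellTiter-Glo luminescence; normalised to DMSO (100%) and media-only (0%) wells.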

[14] = Quantitative High-Throughput drug screen in 47 multiple myeloma cell lines against the NCATS MIPE library collection: KMS11_JCRBsus cell viability assay (AID 1919873); further: nearly all actives have a fitted effect of over 50% in size
How it was run: as §1

[15] = Quantitative High-Throughput drug screen in 47 multiple myeloma cell lines against the NCATS MIPE library collection: KMS28BM_JCRB cell viability assay (AID 1919874); further: nearly all actives have a fitted effect of over 35% in size
How it was run: as §1

[16] = qHTS for identification of novel therapeutic agents for treatment of microphthalmiaassociated transcription factor (MiT) renal cell carcinoma (RCC) (AID 1963991; calls by dose curve); conditions: CellTiter-Glo, 48 h; for Potency: active = Z-AUC below -0.8 in all three lines; for z-score: stronger effect = lower value
How it was run: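 Three TFE3-fusion RCC cell lines (UOK109, UOK124, UOK145), 500 cells/well, were exposed to the 1912-compound MIPE 4.0 library for 48 hours at 37 C. Viability was read by CellTiter-Glo luminescence, normalised to DMSO (100%) and empty wells (0%), with 11-concentration curve fits.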

[17] = qHTS profiling for inhibitors of Plasmodium falciparum proliferation (AID 504749); further: nearly all actives have a fitted effect of over 60% in size; conditions: P. falciparum in erythrocytes, SYBR Green DNA, 72 h
How it was run: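 P. falciparum-infected erythrocytes (0.3% parasitemia, 2.5% hematocrit) incubated with compound 72 h at 37 C, 5% CO2. Parasite DNA detected by SYBR Green after lysis, overnight at room temperature; normalised to 0.29 uM artemisinin and DMSO.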

[18] = Quantitative High-Throughput drug screen in 47 multiple myeloma cell lines against the NCATS MIPE library collection: U266_ATCC cell viability assay (AID 1919864); further: nearly all actives have a fitted effect of over 35% in size
How it was run: as §1

[19] = qHTS drug screen for cell cycle checkpoint inhibitors in PARPi-resistant BRCA-mutant ovarian cancer cell lines. (AID 1963452; calls by dose curve); conditions: PEO1/OlaR viability, CellTiter-Glo luminescence, 96 h; for Z-AUC: stronger effect = lower value
How it was run: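 PEO1, PEO4 and PEO1/OlaR ovarian cancer cells, 600 per well, exposed 96 h at 37C to a dilution series. Viability read by CellTiter-Glo luminescence, normalized to DMSO and empty wells; activity summarized as Z-AUC.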

[20] = Quantitative High-Throughput drug screen in 47 multiple myeloma cell lines against the NCATS MIPE library collection: OPM1_PLB cell viability assay (AID 1918989); further: nearly all actives have a fitted effect of over 40% in size
How it was run: as §1

[21] = TFE3-RCC UOK109 viability, measured here: UOK109 Z-AUC
[22] = TFE3-RCC viability, measured here: UOK124 Z-AUC
[23] = TFE3-RCC viability, measured here: UOK145 Z-AUC
[24] = measured here: PEO1 parental Z-AUC
Potency means the concentration at half of the fitted maximal effect.

CC[C@H]1CN2CCc3cc(OC)c(OC)cc3[C@H]2C[C@@H]1C[C@@H]1NCCc2cc(OC)c(OC)cc21
active: Potency [1] 59 nM | Potency [2] 132 nM | Potency [3] 526 nM | Potency [4] 187 nM | Potency [5] 296 nM | Potency [6] 105 nM | Potency [7] 148 nM | Potency [8] 148 nM | Potency [9] 187 nM | Potency [10] 296 nM | Potency [11] 166 nM | Potency [12] 148 nM | Potency [13] 418 nM | Potency [14] 166 nM | Potency [15] 235 nM | Potency ([16]; TFE3-RCC UOK109 viability) 166 nM | Potency ([17]; parasite line A) 316 nM | Potency ([17]; parasite line B) 282 nM
-3.58: z-score [16, 23]
-1.94: z-score [16, 21]
-1.32: z-score [16, 22]

CN1CCN(Cc2ccc(NC(=O)Nc3ccc(Oc4cc(NC(=O)C5CC5)ncn4)cc3)cc2C(F)(F)F)CC1
inactive: Potency [1] | Z-AUC [19] -1.5
-1.93: Z-AUC ([19]; measured here: PEO4 Z-AUC)
active: Potency [2] 332 nM | Potency [3] 526 nM | Potency [4] 332 nM | Potency [5] 332 nM | Potency [18] 418 nM | Potency [6] 148 nM | Potency [7] 187 nM | Potency [8] 93.5 nM | Potency [9] 132 nM | Potency [10] 148 nM | Potency [11] 105 nM | Potency [12] 418 nM | Potency [13] 526 nM | Potency [14] 235 nM | Potency [15] 209 nM
-2.15: Z-AUC [19, 24]

CC=C1NC(=O)[C@H]2CSSCCC=C[C@H](CC(=O)N[C@H](C(C)C)C(=O)N2)OC(=O)[C@H](C(C)C)NC1=O
-4.08: z-score [16, 22]
-2.23: z-score [16, 21]
-2.33: z-score [16, 23]
active: Potency [1] 6.6 nM | Potency [2] 26.4 nM | Potency [3] 59 nM | Potency [4] 6.6 nM | Potency [20] 13.2 nM | Potency [5] 41.8 nM | Potency [6] 23.5 nM | Potency [7] 26.4 nM | Potency [8] 1 nM | Potency [9] 33.2 nM | Potency [10] 59 nM | Potency [11] 1 nM | Potency [12] 26.4 nM | Potency [13] 29.6 nM | Potency [14] 18.7 nM | Potency [15] 16.6 nM | Potency ([16]; TFE3-RCC UOK109 viability) 33.2 nM

CN(C)Cc1c(C(=O)NCCOc2ccc(C(=O)NO)cc2)oc2ccccc12
active: Potency [1] 332 nM | Potency [2] 526 nM | Potency [3] 590 nM | Potency [4] 469 nM | Potency [20] 469 nM | Potency [5] 1050 nM | Potency [6] 2960 nM | Potency [7] 1050 nM | Potency [8] 148 nM | Potency [9] 418 nM | Potency [10] 2350 nM | Potency [11] 935 nM | Potency [12] 1480 nM | Potency [13] 1050 nM | Potency [14] 662 nM | Potency [15] 418 nM
-1.25: Z-AUC [19, 24]
-1.26: Z-AUC ([19]; measured here: PEO4 Z-AUC)
inactive: Z-AUC [19] -0.744

CCc1c2c(nc3ccc(O)cc13)-c1cc3c(c(=O)n1C2)COC(=O)[C@]3(O)CC
-2.08: z-score [16, 22]
-2.56: z-score [16, 23]
active: Potency [1] 590 nM | Potency [2] 264 nM | Potency [3] 1 nM | Potency [4] 1180 nM | Potency [20] 935 nM | Potency [5] 469 nM | Potency [18] 743 nM | Potency [10] 148 nM | Potency [12] 1320 nM | Potency [13] 1180 nM | Potency [14] 662 nM | Potency [15] 74.3 nM | Potency [19] 6.2 nM | Potency ([16]; TFE3-RCC UOK109 viability) 469 nM
-3.13: Z-AUC ([19]; measured here: PEO4 Z-AUC)
-3.8: Z-AUC [19, 24]
-1.63: z-score [16, 21]

CC(C)(C)OC(=O)Nc1ccc(-c2cc(C(=O)NCCCCCCC(=O)NO)no2)cc1
inactive: Z-AUC [19] -0.0304
0.196: Z-AUC ([19]; measured here: PEO4 Z-AUC)
active: Potency [1] 469 nM | Potency [2] 2350 nM | Potency [3] 1320 nM | Potency [4] 1870 nM | Potency [20] 1870 nM | Potency [5] 2090 nM | Potency [18] 2960 nM | Potency [7] 1870 nM | Potency [8] 833 nM | Potency [9] 590 nM | Potency [10] 2640 nM | Potency [12] 3320 nM | Potency [13] 2640 nM | Potency [14] 1480 nM | Potency [15] 1050 nM
0.0473: Z-AUC [19, 24]

CCS(=O)(=O)c1cccc(-c2cc(C(=O)NC3CCN(C)CC3)c(C)c3[nH]c4ncc(C)cc4c23)c1
active: Potency [1] 1480 nM | Potency [2] 935 nM | Potency [3] 4180 nM | Potency [4] 1480 nM | Potency [20] 590 nM | Potency [5] 8330 nM | Potency [18] 935 nM | Potency [7] 526 nM | Potency [8] 935 nM | Potency [9] 118 nM | Potency [10] 935 nM | Potency [11] 1660 nM | Potency [12] 5900 nM | Potency [13] 2640 nM | Potency [14] 526 nM | Potency [15] 833 nM

Cn1cc(-c2[nH]c3cc(NC(=O)[C@H](N)C4CCCCC4)cc4c3c2C=NNC4=O)cn1
inactive: Z-AUC [19] -0.173
-0.184: Z-AUC [19, 24]
active: Potency [1] 118 nM | Potency [2] 4690 nM | Potency [3] 6620 nM | Potency [4] 1480 nM | Potency [20] 1180 nM | Potency [6] 209 nM | Potency [7] 209 nM | Potency [8] 1870 nM | Potency [9] 74.3 nM | Potency [10] 372 nM | Potency [11] 1050 nM | Potency [13] 7430 nM | Potency [14] 2640 nM | Potency [15] 1320 nM
-0.421: Z-AUC ([19]; measured here: PEO4 Z-AUC)

CC(=O)OCC(=O)[C@@]1(O)[C@H](C)C[C@H]2[C@@H]3C=C(C)C4=Cc5c(cnn5-c5ccccc5)C[C@]4(C)[C@@H]3[C@@H](O)C[C@@]21C
0.732: Z-AUC [19, 24]
-0.158: Z-AUC ([19]; measured here: PEO4 Z-AUC)
active: Potency [1] 46.9 nM | Potency [2] 8330 nM | Potency [3] 7430 nM | Potency [4] 7430 nM | Potency [20] 9350 nM | Potency [5] 18700 nM | Potency [18] 7430 nM | Potency [7] 5260 nM | Potency [8] 9350 nM | Potency [9] 11800 nM | Potency [10] 8330 nM | Potency [11] 3320 nM | Potency [12] 4180 nM
inactive: Potency [15] | Z-AUC [19] -0.679
